This is a sample that favours compounds with a hit; in the whole collection about 2.4% have one here.
CHRM1 agonist: activates human CHRM1 receptor; actives 0.33% (n = 360,000); CHO-K1 hM1, Fluo-8 calcium fluorescence, agonist mode; 0% DMSO, 100% acetylcholine EC100; P11229; activation, % at 3 µM;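 active = activation above the run's mean compound activation plus 3 SD, cut at about 16% in these data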;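 also: peak over basal fluorescence ratio within a 140 s kinetic read after compound addition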
Target sequence (P11229 whole entry, looked up): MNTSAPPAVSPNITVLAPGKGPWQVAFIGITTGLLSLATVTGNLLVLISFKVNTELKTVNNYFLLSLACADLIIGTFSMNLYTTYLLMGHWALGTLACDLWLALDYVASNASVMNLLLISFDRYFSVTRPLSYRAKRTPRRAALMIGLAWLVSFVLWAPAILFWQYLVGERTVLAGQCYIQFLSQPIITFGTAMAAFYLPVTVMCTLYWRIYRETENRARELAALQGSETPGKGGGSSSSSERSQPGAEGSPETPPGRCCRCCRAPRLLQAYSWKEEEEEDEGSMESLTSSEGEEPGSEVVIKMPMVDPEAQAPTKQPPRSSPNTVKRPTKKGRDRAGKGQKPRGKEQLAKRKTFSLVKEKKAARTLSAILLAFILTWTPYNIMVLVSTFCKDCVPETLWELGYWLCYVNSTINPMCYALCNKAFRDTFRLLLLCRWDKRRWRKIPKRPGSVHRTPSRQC
CHRM1 antagonist: antagonists of human M1 muscarinic receptor; CHO-K1 hM1, Fluo-8 calcium fluorescence, ACh EC80 antagonist; inhibition, % at 3 µM; actives 1.3% (n = 360,000); AID 588852;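 active = percent inhibition above its own plate's cutoff, namely the mean of that plate's compound wells plus 3 SD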;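 also: peak over basal fluorescence ratio during 140 s after agonist addition; 0% = ACh EC80 plus DMSO and 100% = DMSO alone without agonist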
M1 PAM parental: nonselective activator or artifact in parental CHO-K1 calcium assay. activation, % at 3 µM. actives 0.02% (n = 360,000). AID 602247. ATP EC20, Fluo-8 calcium fluorescence; 0% at ATP EC20, 100% at ATP max;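 active = activation above the run cutoff, the mean activation of all test compounds plus 3 SD, cut at about 40% in these data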;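 also: peak over basal fluorescence ratio in a 140 s read after ATP addition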
CHRM1 PAM: positive allosteric modulators of human M1 muscarinic receptor | P11229 | CHO-K1 hM1, Fluo-8 calcium fluorescence, ACh EC20; 0% = ACh EC20, 100% = maximal ACh | activation, % at 3 µM | actives 0.088% (n = 360,000) | AID 588819; in the data active = activation above about 19%, passing the limit was not always enough
M1 ag parental: M1 agonist counterscreen hit in parental CHO-K1 cells | AID 602248 | Fluo-8 calcium fluorescence; scaled to maximal ATP response, vehicle zero | actives 0.48% (n = 360,000) | activation, % at 3 µM; in the data active = activation above about 15%;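 also: untransfected CHO-K1 host cells lacking M1 receptor as counterscreen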
CHO-K1 Ca antag: nonselective inhibitor or artifact in parental CHO-K1 cells | actives 0.6% (n = 360,000) | inhibition, % at 3 µM | ATP-induced calcium, Fluo-8 fluorescence;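 active = inhibition above a per-plate cutoff, the plate's mean sample inhibition plus 3 SD, cut at about 24% in these data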;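 also: 0% = DMSO plus EC80 ATP and 100% = DMSO alone without ATP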
* marks the source's active call; other numbers are inactive results.

SMILES	CHRM1 agonist	CHRM1 antagonist	M1 PAM parental	CHRM1 PAM	M1 ag parental	CHO-K1 Ca antag
O=C(Oc1ccccc1N1CCOCC1)c1ccccc1	-3.2	-10.6	16.8	4.7	0.9	-3.0
Cc1nnsc1C(=O)NC(C)c1ccccc1 (configuration not stated)	4.2	-16.6	0.9	5.0	21.0*	1.8
CC(=O)Nc1cccc(/C(C)=N/NC(N)=S)c1	-0.9	-4.4	2.8	5.4	-0.7	-0.8
c1ccc(Oc2ccc(-c3ccn[nH]3)cc2)cc1	-2.9	-3.2	-18.2	2.2	0.7	2.3
CCN(CC)CCSC(=O)C(c1ccccc1)c1ccccc1	-8.7	100.6*	20.6	-26.4	0.8	-5.2
COC(=O)c1ccc(NC(=O)c2ccc3nccnc3c2)cc1	2.4	-8.3	23.6	6.7	7.5	-11.1
CC(C)C(=O)Nc1ccc2c(c1)nc(CCN1CCCCC1)n2C	-10.7	-7.6	6.7	6.1	1.1	0.8
COC1=Nc2ccccc2N2CCN=C12	0.9	-0.1	20.9	3.2	0.0	16.6
Cc1ccccc1-c1nnn(Cc2cccc(S(=O)(=O)N3CCOCC3)c2)n1	3.7	18.6	-5.2	-11.5	15.3*	7.8
O=C(OCCN1CCOCC1)c1ccc2c(c1)OCCO2	-1.8	-9.1	13.5	6.7	0.4	0.4
COc1ccc(-n2c(Cc3cccn3C)nnc2SCC(=O)NC2CCCC2)cc1	-7.5	-7.8	6.8	5.6	0.0	7.5
Cc1ccc(C(=O)CSC2=C(C#N)C(c3ccco3)C3=C(CCCC3=O)N2)cc1 (configuration not stated)	-6.5	-5.7	8.0	1.4	0.3	-6.8
c1ccc(CNc2ncnc3ccccc23)cc1	-1.8	12.2	9.9	-10.9	6.2	12.9
Cc1ccc(NC(=S)Nc2ccc(OC(F)F)c(Cl)c2)cc1F	-3.3	24.5*	0.0	-18.8	12.2	6.3
Cc1cccc(C(CC(=O)N2CCCCC2)c2ccccc2)c1O (configuration not stated)	-8.1	-6.8	13.9	2.6	0.7	10.7
CCOc1ccc(NS(=O)(=O)c2ccc(NC(=S)NC(C)=O)cc2)cc1	34.2*	7.3	21.1	1.2	21.8*	2.9
CCOC(=O)CNC(=O)N1CCCC(C(=O)c2ccc3c(c2)OCO3)C1 (configuration not stated)	-8.4	2.2	-12.8	-3.0	0.3	0.7
CN(C)CCNC(=O)c1ccc(COc2ccc(Cl)cc2Cl)cc1	-4.5	31.4*	17.4	-14.0	2.1	-7.7
O=C(COC(=O)COc1ccccc1)NCc1ccccc1	-4.5	-9.0	6.5	7.2	18.9*	5.3
O=C(NC(NC(=S)Nc1ccccc1Cl)C(Cl)(Cl)Cl)c1cccc(Cl)c1 (configuration not stated)	4.8	22.2	-0.8	-12.7	14.2	23.9*
COc1ccc(OC)c(-c2c3cc(O)c(=O)cc-3oc3cc(O)c(O)cc23)c1	222.5*	32.9*	-7.6	-19.4	71.5*	32.1*
COc1cccc(N2C(=O)C(O)=C(C(C)=O)C2c2ccc(OC)c(OC)c2)c1 (configuration not stated)	-1.6	1.8	10.7	-0.1	0.7	-2.9
CC(C)[C@H](NC(=O)c1ccccc1)C(=O)OCC(=O)NCc1ccc(F)cc1	-4.4	16.5	-11.7	-1.2	0.0	-3.2
COc1ccc(OC)c(NC(=O)CSc2nnc(C3CCCCC3)o2)c1	-4.7	-5.0	12.6	2.8	0.8	-10.4
CCNc1nc(NC(C)C)nc(NS(=O)(=O)c2ccc(N)cc2)n1	-2.2	3.0	-4.6	7.5	-0.2	27.0*
CCN(CC)CCN1C(=O)c2ccccc2NC1c1ccccc1F (configuration not stated)	-12.1	89.5*	-0.9	-37.1	0.3	-12.8
O=C(Nc1ccc(Cl)c(S(=O)(=O)N2CCOCC2)c1)c1ccc(OCC2CCCO2)cc1 (configuration not stated)	0.3	36.4*	-16.6	-29.7	10.9	24.0*
O=C(Nc1ccc(Br)cc1)NC1CCCCCCC1	3.4	30.4*	-1.1	-14.2	13.8	9.5

Screens (PubChem)
